Experimental data from PubChem BioAssay (EPA / NIEHS).
Calls of active or inactive are those of the source. Rule for the calls: active = hit-call score of the fitted dose curve at least 0.9, where 1 is the maximum; inactive = score below 0.9.

Columns and labels:
[1] = ATG_E_Box_CIS: Attagene CIS-FACTORIAL HepG2 Assay for human Enhancer Box (E-box) (AID 2282936); settings: HepG2 E-box cis-reporter transcription, actives raise or lower the signal
In short: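 First, HepG2 cells receive multiple cis-regulated reporter constructs by transient transfection. Next, chemicals are applied for 24 h. Finally, reporter mRNA is quantified via RT-PCR and capillary electrophoresis, with DMSO as baseline.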

[2] = ATG_M_61_CIS: Attagene CIS-FACTORIAL HepG2 Assay for M61 Transcription Factor (Internal Marker) (AID 2282937); settings: HepG2 Attagene CIS-FACTORIAL M61 internal marker reporter; actives raise or lower the signal
In short: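 This endpoint serves as an internal background control within a multiplexed HepG2 cis-reporter panel. Cells are exposed for 24 h; reporter mRNA is amplified, fluorescently labelled and sized by capillary electrophoresis, with DMSO as negative control.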

[3] = ATG_EGR_CIS: Attagene CIS-FACTORIAL HepG2 Assay for human Early Growth Response 1 (EGR1) (AID 2282938); settings: HepG2 Attagene CIS-FACTORIAL EGR reporter mRNA; actives raise or lower the signal
In short: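 HepG2, transient MRTU transfection (cis promoters), 24 h compound. RNA → RT (oligo-dT) → PCR → 6-FAM labelling → HpaI cut → CE fluorescence. Bidirectional fit, DMSO baseline.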

[4] = ATG_M_19_CIS: Attagene CIS-FACTORIAL HepG2 Assay for M19 Transcription Factor (Internal Marker) (AID 2282939); settings: HepG2 Attagene CIS-FACTORIAL M19 internal marker reporter; actives raise or lower the signal
In short: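 Readout: fluorescent reporter-transcript fragments by capillary electrophoresis after RT-PCR. Human HepG2 liver cells carried transfected MRTU constructs reporting endogenous transcription-factor activity; exposure 24 h. Gain or loss of signal fitted relative to DMSO.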

[5] = ATG_ERE_CIS: Attagene CIS-FACTORIAL HepG2 Assay for Estrogen Response Element (ERE) (AID 2282940); settings: HepG2 ERE cis-reporter, Attagene RNA transcript; actives raise or lower the signal
In short: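 Readout: reporter mRNA induction by RT-PCR, FAM-labelled primer extension, HpaI digestion and capillary electrophoresis, 24 h after dosing transfected HepG2 cells. Endogenous transcription factors act on cis-element-regulated reporters. Gain or loss fitted against DMSO.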

[6] = ATG_Ets_CIS: Attagene CIS-FACTORIAL HepG2 Assay for human Erythroblast Transformation Specific (ETS) (AID 2282941); settings: HepG2 ETS cis-reporter transcription, actives raise or lower the signal
In short: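 Steps: transfect HepG2 with multiple reporter units; treat compound 24 h; isolate RNA, DNase-treat, reverse-transcribe; PCR-amplify, label with 6-FAM, digest with HpaI; separate by capillary electrophoresis. Activity fitted both directions versus DMSO.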

[7] = biological target: Hepatocyte nuclear factor 3-beta (Homo sapiens) (UniProt Q9Y261); assay: ATG_FoxA2_CIS: Attagene CIS-FACTORIAL HepG2 Assay for human Forkhead box A2 (FOXA2) (AID 2282942); settings: HepG2 cis-reporter transcription factor activity, 24 h; actives raise or lower the signal
In short: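 Cells: HepG2, transient multiplex reporter transfection. Exposure 24 h. Detection: reporter-specific RT-PCR, fluorescent labelling, restriction digest, capillary electrophoresis. Analysis: bidirectional curve fit, DMSO as negative control.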

[8] = ATG_FoxO_CIS: Attagene CIS-FACTORIAL HepG2 Assay for human Forkhead box O (FoxO) (AID 2282943); settings: HepG2 Attagene cis-reporter, FoxO element, mRNA; actives raise or lower the signal
In short: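 Read-out: fluorescence of 6-FAM-labelled reporter cDNA fragments resolved by capillary electrophoresis. Transiently transfected HepG2 cells were dosed for 24 h; activity fitted in both directions relative to DMSO controls.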

[9] = ATG_GATA_CIS: Attagene CIS-FACTORIAL HepG2 Assay for human GATA Binding Protein (AID 2282944); settings: HepG2 GATA cis-element reporter, Attagene multiplex mRNA; actives raise or lower the signal
In short: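 Read-out: fluorescent reporter mRNA fragments resolved by capillary electrophoresis after RT-PCR. Human liver HepG2 cells carried transiently transfected cis-regulated reporter constructs; chemicals incubated 24 h; gain or loss of signal fitted relative to DMSO.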

[10] = ATG_GLI_CIS: Attagene CIS-FACTORIAL HepG2 Assay for human Zinc Finger Protein GLI1 (AID 2282945); settings: HepG2, Attagene cis-factorial reporter mRNA, GLI element; actives raise or lower the signal
In short: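 Transiently transfected HepG2 cells report endogenous transcription factor activity via cis-element-driven reporter units. After 24 h compound exposure, reporter mRNA was measured by RT-PCR with capillary electrophoresis; bidirectional fitting against DMSO baseline.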

Measured: AC50

Hepatocyte nuclear factor 3-beta (Homo sapiens), sequence (Q9Y261 whole entry, looked up): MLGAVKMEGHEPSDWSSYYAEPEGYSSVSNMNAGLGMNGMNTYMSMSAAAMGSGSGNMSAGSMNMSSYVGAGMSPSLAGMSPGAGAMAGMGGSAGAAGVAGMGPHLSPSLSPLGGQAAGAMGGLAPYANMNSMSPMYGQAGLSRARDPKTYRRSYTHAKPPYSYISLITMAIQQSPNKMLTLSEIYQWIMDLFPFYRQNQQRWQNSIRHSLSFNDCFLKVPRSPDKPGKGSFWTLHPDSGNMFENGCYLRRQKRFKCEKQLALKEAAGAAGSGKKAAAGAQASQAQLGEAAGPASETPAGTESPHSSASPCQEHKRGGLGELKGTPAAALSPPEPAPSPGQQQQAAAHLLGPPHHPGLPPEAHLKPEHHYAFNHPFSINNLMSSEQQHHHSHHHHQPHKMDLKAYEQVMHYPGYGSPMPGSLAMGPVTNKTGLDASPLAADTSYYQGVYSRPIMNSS

CCOC(=O)CC(C(C)=O)C(C)=O
inactive: all assays above

CCOC(=O)N1CCC(=C2c3ccc(Cl)cc3CCc3cccnc32)CC1
active: [3] 6.7 µM
inactive: all other assays above

CCOc1ccc(N)c([N+](=O)[O-])c1
inactive: all assays above

C=CC(C)(CCC=C(C)C)OC(=O)C(C)C (stereo not given)
active: [5] 32.1 µM
inactive: all other assays above

CC(C)=CCC/C(C)=C\C#N
inactive: all assays above

O=C(O)c1cc2ccccc2nc1C(=O)O
inactive: all assays above

c1cc(C(c2ccc(OCC3CO3)cc2)C(c2ccc(OCC3CO3)cc2)c2ccc(OCC3CO3)cc2)ccc1OCC1CO1 (stereo not given)
active: [3] 39.5 µM
inactive: all other assays above

CCC(C)OC(=O)c1ccc(O)cc1 (stereo not given)
active: [5] 0.868 µM
inactive: all other assays above

C=C(C)CCO
inactive: all assays above

CCOC(F)(F)C(F)(F)C(F)(F)C(F)(F)F
inactive: all assays above

CC(=O)c1ccc[nH]1
inactive: all assays above

Cc1cc(=O)n(-c2ccccc2)n1C
inactive: all assays above

C1CN(SSN2CCOCC2)CCO1
inactive: all assays above

O=S(=O)(O)CC(O)CCl (stereo not given)
inactive: all assays above

CCCCCCCCCCOC(C)=O
active: [5] 8.88 µM
inactive: all other assays above

CCOCC(=O)O
inactive: all assays above

O=c1n(CCO)c(=O)n(CCO)c(=O)n1CCO
inactive: all assays above

O=C(C=Cc1ccccc1)OCc1ccccc1
inactive: all assays above

CC(CC=O)c1ccccc1 (stereo not given)
active: [5] 112 µM
inactive: all other assays above

O=c1cc[nH]c(=S)[nH]1
inactive: all assays above

CC/C=C\CCOC(=O)CCCCC
inactive: all assays above

O=c1c2ccccc2oc2ccccc12
active: [5] 26.4 µM
inactive: all other assays above

O=C1CCCN1CCO
inactive: all assays above

O=C1Nc2ccccc2C1(c1ccc(O)cc1)c1ccc(O)cc1
active: [1] 71.9 µM | [3] 71.7 µM | [6] 48.8 µM | [8] 100 µM | [10] 70.8 µM
inactive: [2] | [4] | [5] | [7] | [9]

CC(=O)Oc1ccc(C(C)=O)cc1
inactive: all assays above
